# Source: PubChem BioAssay (EPA / NIEHS)
# Records with an inconclusive call do not appear. Active and inactive are the calls of the source. The calls were made as follows, unless noted: active = hit-call score of the fitted dose curve at least 0.9, where 1 is the maximum; inconclusive = response in the unintended direction; inactive = score below 0.9.
# How the values were obtained:
# [1] = VALA_TUBHUV_Agonist_CellCount: Viability Assessment in the VALA Sciences human Umbilical Vein Endothelial Tubule Formation (TUBHUV) Agonism Assay (AID 2284309)
# Procedure: (§1) VALA_TUBHUV_Agonist is a cell-based, multiplexed assay that uses human umbilical vein endothelial cells (HUVEC). Measurements were taken 72 hours after chemical dosing in a 96-well plate.VALA_TUBHUV_Agonist_CellCount is the one of two assay components measured from the VALA_TUBHUV_Agonist assay. It is designed to make measurements of viability, a form of viability reporter, as detected with fluorescence intensity signals by HCS Fluorescent Imaging technology. Data from the assay component VALA_TUBHUV_Agonist_CellCount was analyzed at the endpoint, VALA_TUBHUV_Agonist_CellCount, in the positive analysis fitting direction relative to DMSO as the negative control and baseline of activity. Using a type of viability reporter, loss-of-signal activity can be used to understand viability. To generalize the intended target to other relatable targets, this assay endpoint is annotated to the cell cycle intended target family, where the subfamily is cell count.
# (§2) […]
# [2] = VALA_MIGHUV2_CellCount: Viability Assessment in the VALA Sciences human Umbilical Vein Endothelial Cell Migration (MIGHUV) Assay, Area of Scratch Wound after Recovery (AID 2284314)
# Method in brief: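 Viability read-out: Hoechst-stained nuclei counted by fluorescence imaging after a 24 h recovery period in fixed, scratched HUVEC plates. Compound was dosed within 30 min of scratching at six concentrations (triplicate); DMSO at 0.1 % served as baseline.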
# [3] = VALA_MIGHUV2_WoundArea: VALA Sciences human Umbilical Vein Endothelial Cell Migration (MIGHUV) Assay, Area of Scratch Wound after Recovery (AID 2284316)
# Method in brief: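 Wound-area endpoint read by fluorescence imaging of Hoechst-stained nuclei after a 24 h recovery period following scratch of HUVEC monolayers (9000 cells/well). Chemicals dosed within 30 min post-scratch, triplicate 6-point series, 0.1% DMSO vehicle; Cytochalasin D positive control.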
# [4] = IUF_NPC2-5_cytotoxicity_120hr: Cytotoxicity Assessment at 120 hours in the Leibniz Research Institute for Environmental Medicine (IUF) Neural Progenitor Cell Migration and Differentiation Assay (NPC2-5) (AID 2284307)
# Method in brief: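 hNPC spheres on PDL/laminin, N2 medium, 37C; 7 concs + solvent control, DMSO ≤0.1%; 5-day exposure, half medium changed day 3. LDH in supernatant at 120 h, resazurin→resorufin fluorescence, gain-of-signal.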
# [5] = IUF_NPC2-5_cell_number_120hr: Cell Number Assessment at 120 hours in the Leibniz Research Institute for Environmental Medicine (IUF) Neural Progenitor Cell Migration and Differentiation Assay (NPC2-5) (AID 2284308; active = hit-call score of the fitted dose curve at least 0.9, where 1 is the maximum; inactive = score below 0.9;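 also: count of Hoechst-stained nuclei in migration zone around plated human neural progenitor spheres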)
# Method in brief: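 Hoechst-stained nuclei within the migration area were counted by automated high content imaging after 120 h. Single hNPC spheres differentiated on poly-D-lysine/laminin in DMEM/F12 (3:1) with 1% N2, compound present throughout, DMSO ≤0.1%.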
# [6] = IUF_NPC2-5_viability_120hr: Viability Assessment at 120 hours in the Leibniz Research Institute for Environmental Medicine (IUF) Neural Progenitor Cell Migration and Differentiation Assay (NPC2-5) (AID 2284312; active = hit-call score of the fitted dose curve at least 0.9, where 1 is the maximum; inactive = score below 0.9)
# Method in brief: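 Alamar blue resorufin fluorescence read after 5 days of differentiation, with compound present from day 0 and replenished at day 3. Primary hNPC spheres on laminin-coated plates, 37C; seven concentrations plus solvent control, fitted against DMSO.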
# [7] = VALA_TUBHUV_Antagonist_CellCount: Viability Assessment in the VALA Sciences human Umbilical Vein Endothelial Tubule Formation (TUBHUV) Antagonism Assay (AID 2284310)
# Procedure: as §1, with “VALA_TUBHUV_Antagonist” for “VALA_TUBHUV_Agonist”, “plate.VALA_TUBHUV_Antagonist_CellCount” for “plate.VALA_TUBHUV_Agonist_CellCount”, “VALA_TUBHUV_Antagonist_CellCount” for “VALA_TUBHUV_Agonist_CellCount”, “VALA_TUBHUV_Antagonist_CellCount,” for “VALA_TUBHUV_Agonist_CellCount,”
# This HUVEC-HDF assay was designed to detect chemical suppression of tubulogenesis, i.e. antagonism. To measure tubulogenesis antagonism, HUVEC cells were co-cultured with HDF cells at a 1:3 ratio for 3-days in 10 ng/ml VEGF (i.e., favorable conditions with growth factors), then changed to assay medium containing 10 ng/ml VEGF and ToxCast compounds for an additional 3-day period. […]
# [8] = VALA_TUBIPS_Antagonist_TubuleLength: VALA Sciences human iPS-derived Endothelial Tubule Formation (TUBIPS) Antagonist Assay (AID 2284313)
# Procedure: VALA_TUBIPS_Agonist is a cell-based, multiplexed assay that uses human iPS-derived endothelial cells (iPSC). Measurements were taken 72 hours after chemical dosing in a 96-well plate.VALA_TUBIPS_Antagonist_TubuleLength is the one of two assay components measured from the VALA_TUBIPS_Antagonist assay. It is designed to make measurements of tubulogenesis, a form of morphology reporter, as detected with fluorescence intensity signals by HCS Fluorescent Imaging technology. This VALA_TUBIPS_Antagonist assay was designed to detect chemical suppression of tubulogenesis, i.e. antagonism.Data from the assay component VALA_TUBIPS_Antagonist_TubuleLength was analyzed at the endpoint, VALA_TUBIPS_Antagonist_TubuleLength, in the positive analysis fitting direction relative to DMSO as the negative control and baseline of activity. Using a type of morphology reporter, loss-of-signal activity can be used to understand developmental effects. To generalize the intended target to other relatable targets, this assay endpoint is annotated to the neurodevelopment intended target family, where the subfamily is tubulogenesis.
# as §2
# [9] = VALA_TUBIPS_Agonist_TubuleLength: VALA Sciences human iPS-derived Endothelial Tubule Formation (TUBIPS) Agonism Assay (AID 2284311)
# Method in brief: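 Agonist-mode readout is the gain in imaged tubule length versus DMSO baseline. It was measured by fluorescence high-content imaging 72 h after dosing human iPSC-derived endothelial cells.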
# [10] = system: IYD (gene 389434); test: CCTE_GLTED_hIYD: CCTE's human Iodotyrosine Deiodinase (xIYD) Inhibition Assay, Great Lakes Toxicology and Ecology Division (GLTED) Lab (AID 2284317);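 also: cell-free human IYD enzyme made in baculovirus insect cells; iodide freed from monoiodotyrosine measured by cerium arsenite color change at 420 nm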
# Method in brief: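 Iodide liberated from monoiodotyrosine by baculovirus-expressed human IYD over 3 h was determined colorimetrically (Sandell-Kolthoff, 420 nm) after Dowex separation; inhibition is loss of signal versus DMSO.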
structure (smiles),measurement,setting,value
Oc1ccc2ccccc2c1N=Nc1ccccc1,outcome,[1],inactive
same,outcome,[2],inactive
same,outcome,[3],inactive
C[Si]1(C)O[Si](C)(C)O[Si](C)(C)O[Si](C)(C)O1,outcome,[4],inactive
same,outcome,[5],inactive
same,outcome,[6],inactive
Cc1cc(NC(=O)C(=O)O)cc(C)c1Oc1ccc(O)c2c1CCC2,AC50,[1],91.7 µM (active)
same,AC50,[7],81.2 µM (active)
same,outcome,[8],inactive
COC(=O)c1ccc(O)cc1,outcome,[1],inactive
same,outcome,[7],inactive
same,outcome,[8],inactive
OC[C@@H](O)[C@@H](O)[C@H](O)[C@H](O)CO,outcome,[4],inactive
same,outcome,[5],inactive
same,outcome,[1],inactive
same,outcome,[9],inactive
same,outcome,[6],inactive
same,outcome,[8],inactive
same,outcome,[2],inactive
same,outcome,[3],inactive
O=c1c(O)c(-c2ccc(O)c(O)c2)oc2cc(O)cc(O)c12,outcome,[1],inactive
same,outcome,[8],inactive
CCCCC(CC)COC(=O)CC(C(=O)OCC(CC)CCCC)S(=O)(=O)O (centres undefined),AC50,[1],7.22 µM (active)
same,outcome,[9],inactive
same,outcome,[8],inactive
same,AC50,[2],50 µM (active)
same,outcome,[3],inactive
same,AC50,[10],41.5 µM (active)
CC(=O)Oc1ccccc1C(=O)O,outcome,[4],inactive
same,outcome,[5],inactive
same,outcome,[6],inactive
COc1cc(S(=O)(=O)O)c(C)cc1N=Nc1c(O)ccc2cc(S(=O)(=O)O)ccc12,AC50,[10],154 µM (active)
CCCc1cc(=O)[nH]c(=S)[nH]1,outcome,[1],inactive
same,outcome,[8],inactive
